Consider twelve substances from the supplement of paper PMC8728848.

Common to all, as to experiment: glycan array binding signal (z-score within array); higher = stronger binding
Holding throughout (conditions): glycan notation: IUPAC condensed, linker removed

In experiment [1] the test system is Gal(b1-3)GalNAc(b1-4)Gal(b1-4)Glc. In short, it runs like this: (§1)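 Glycan array data came from 3228 arrays in the Consortium for Functional Glycomics database, and only arrays with an available protein sequence were kept. Glycan names were put into IUPAC-condensed notation, and columns mapping to the same glycan were averaged. The binding signal is a within-array Z-score, averaged across arrays of one protein sequence run at different concentrations or buffers and across linkers. A negative Z-score can be read as non-binding.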

For experiment [2], the system named is Gal(b1-3)GalNAc(b1-4)[Neu5Ac(a2-3)]Gal(b1-4)Glc. In short, it runs like this: as §1
The test system of experiment [3] is Gal(b1-3)GlcNAc(b1-2)Man(a1-3)[GlcNAc(b1-4)][Gal(b1-3)GlcNAc(b1-2)Man(a1-6)]Man(b1-4)GlcNAc(b1-4)GlcNAc. In short, it runs like this:
as §1

In a further experiment the test system is Gal(b1-3)Gal. Put shortly: as §1
Experiment [4] relates to Gal(b1-3)GlcNAc(b1-3)Gal(b1-4)GlcNAc. Put shortly:
as §1

In experiment [5] the test system is Gal(b1-3)GlcNAc(a1-6)Gal(b1-4)GlcNAc. Put shortly:
as §1

Experiment [6] has as its system Gal(b1-3)GlcNAc(b1-3)Gal(b1-4)GlcNAc(b1-2)[Gal(b1-3)GlcNAc(b1-3)Gal(b1-4)GlcNAc(b1-6)]Man(a1-6)[Gal(b1-3)GlcNAc(b1-3)Gal(b1-4)GlcNAc(b1-2)Man(a1-3)]Man(b1-4)GlcNAc(b1-4)[Fuc(a1-6)]GlcNAc. Put shortly:
as §1

In experiment [7] the test system is Gal(b1-3)GlcNAc(b1-2)Man(a1-3)[Gal(b1-3)GlcNAc(b1-2)Man(a1-6)]Man(b1-4)GlcNAc(b1-4)GlcNAc. Put shortly: as §1
Experiment [8] concerns Gal(b1-3)GlcNAc(b1-2)Man(a1-3)[Gal(b1-3)GlcNAc(b1-2)Man(a1-6)]Man(b1-4)GlcNAc(b1-4)[Fuc(a1-6)]GlcNAc. In short, it runs like this: as §1
The subject of experiment [9] is Gal(b1-3)GlcNAc(b1-3)Gal(b1-4)GlcNAc(b1-6)[Gal(b1-3)GlcNAc(b1-3)]Gal(b1-4)Glc. In short, it runs like this: as §1

About 410 targets per protein were measured; listed, in parts, are those with the strongest signals and a random draw of the rest.

Regenerating Gene IV (Homo sapiens), Q9BYZ8, sequence (Q9BYZ8 whole entry, looked up): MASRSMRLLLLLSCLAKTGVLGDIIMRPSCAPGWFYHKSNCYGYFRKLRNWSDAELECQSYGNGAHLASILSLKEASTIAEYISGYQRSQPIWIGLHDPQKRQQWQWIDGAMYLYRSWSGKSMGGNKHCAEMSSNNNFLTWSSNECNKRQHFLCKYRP
Avaren (Actinomycete K97), sequence (chain, as listed by the source): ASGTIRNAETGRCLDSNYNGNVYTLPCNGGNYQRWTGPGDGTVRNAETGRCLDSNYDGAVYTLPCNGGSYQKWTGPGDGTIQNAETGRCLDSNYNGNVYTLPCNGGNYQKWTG
CHI3L1 (Homo sapiens), P36222, sequence (P36222 whole entry): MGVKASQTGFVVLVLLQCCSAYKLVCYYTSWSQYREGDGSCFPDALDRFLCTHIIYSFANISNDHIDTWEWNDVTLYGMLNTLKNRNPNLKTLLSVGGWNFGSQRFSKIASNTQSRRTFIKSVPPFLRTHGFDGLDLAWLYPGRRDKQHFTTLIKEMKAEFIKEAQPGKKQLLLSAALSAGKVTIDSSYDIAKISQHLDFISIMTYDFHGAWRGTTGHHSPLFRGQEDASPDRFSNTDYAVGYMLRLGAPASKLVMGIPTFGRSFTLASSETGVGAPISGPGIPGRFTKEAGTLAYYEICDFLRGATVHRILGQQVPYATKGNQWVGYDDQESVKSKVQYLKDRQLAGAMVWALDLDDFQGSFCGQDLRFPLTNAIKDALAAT
wLAT-1A (Homo sapiens), Q01650, sequence (Q01650 whole entry): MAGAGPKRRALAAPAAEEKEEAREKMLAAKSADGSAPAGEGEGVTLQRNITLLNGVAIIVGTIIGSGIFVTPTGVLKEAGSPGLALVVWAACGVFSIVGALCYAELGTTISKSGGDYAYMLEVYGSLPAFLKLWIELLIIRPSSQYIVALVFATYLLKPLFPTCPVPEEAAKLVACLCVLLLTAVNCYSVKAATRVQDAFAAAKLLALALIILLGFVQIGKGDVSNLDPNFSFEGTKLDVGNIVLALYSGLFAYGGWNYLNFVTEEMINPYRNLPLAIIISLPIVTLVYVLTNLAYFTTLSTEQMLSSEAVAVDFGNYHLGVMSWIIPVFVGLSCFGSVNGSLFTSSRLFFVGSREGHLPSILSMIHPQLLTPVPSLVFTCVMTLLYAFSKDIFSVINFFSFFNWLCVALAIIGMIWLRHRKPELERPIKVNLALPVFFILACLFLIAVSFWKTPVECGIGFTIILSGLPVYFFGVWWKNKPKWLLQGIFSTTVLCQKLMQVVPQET
PILRb (Mus musculus), Q2YSF2, sequence (Q2YSF2 entry or part of it): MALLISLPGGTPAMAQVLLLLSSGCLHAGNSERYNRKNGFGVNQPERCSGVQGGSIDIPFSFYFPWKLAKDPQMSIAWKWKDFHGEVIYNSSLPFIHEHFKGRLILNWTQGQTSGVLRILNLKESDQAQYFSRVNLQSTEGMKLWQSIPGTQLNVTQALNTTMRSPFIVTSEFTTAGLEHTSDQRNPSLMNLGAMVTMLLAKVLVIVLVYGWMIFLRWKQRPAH
C3b (Homo sapiens), P01024, sequence (P01024 23-667): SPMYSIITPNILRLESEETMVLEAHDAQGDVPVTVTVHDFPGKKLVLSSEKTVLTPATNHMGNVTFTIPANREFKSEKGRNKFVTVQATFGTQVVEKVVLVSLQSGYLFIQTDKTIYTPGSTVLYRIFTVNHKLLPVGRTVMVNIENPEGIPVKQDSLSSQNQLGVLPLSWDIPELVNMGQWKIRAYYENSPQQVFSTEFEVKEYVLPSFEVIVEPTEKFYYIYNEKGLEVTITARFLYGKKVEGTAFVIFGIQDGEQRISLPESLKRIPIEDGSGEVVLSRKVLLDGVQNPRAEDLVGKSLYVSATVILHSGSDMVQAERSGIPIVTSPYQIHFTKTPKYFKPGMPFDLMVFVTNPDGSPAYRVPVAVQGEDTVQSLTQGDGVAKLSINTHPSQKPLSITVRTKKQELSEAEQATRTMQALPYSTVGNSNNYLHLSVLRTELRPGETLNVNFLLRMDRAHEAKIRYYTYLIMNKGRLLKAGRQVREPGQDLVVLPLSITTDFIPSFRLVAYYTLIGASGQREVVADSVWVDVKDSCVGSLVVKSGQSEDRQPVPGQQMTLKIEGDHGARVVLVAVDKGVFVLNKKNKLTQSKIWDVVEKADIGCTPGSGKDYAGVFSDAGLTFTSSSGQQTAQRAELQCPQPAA
6RG (Lolium perenne), sequence (chain, as listed by the source): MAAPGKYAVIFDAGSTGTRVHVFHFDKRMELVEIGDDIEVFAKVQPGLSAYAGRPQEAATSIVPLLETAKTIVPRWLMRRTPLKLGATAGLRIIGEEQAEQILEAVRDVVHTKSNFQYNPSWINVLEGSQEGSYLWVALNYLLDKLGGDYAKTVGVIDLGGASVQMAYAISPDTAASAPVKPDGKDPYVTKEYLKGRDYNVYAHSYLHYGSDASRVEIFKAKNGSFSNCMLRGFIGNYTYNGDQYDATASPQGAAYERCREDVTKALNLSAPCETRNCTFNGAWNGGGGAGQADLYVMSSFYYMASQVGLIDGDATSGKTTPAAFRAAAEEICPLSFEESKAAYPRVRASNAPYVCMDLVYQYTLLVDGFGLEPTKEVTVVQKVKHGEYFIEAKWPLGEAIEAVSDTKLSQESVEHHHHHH
PILRa (Mus musculus), Q2YSF3, sequence (Q2YSF3 entry or part of it): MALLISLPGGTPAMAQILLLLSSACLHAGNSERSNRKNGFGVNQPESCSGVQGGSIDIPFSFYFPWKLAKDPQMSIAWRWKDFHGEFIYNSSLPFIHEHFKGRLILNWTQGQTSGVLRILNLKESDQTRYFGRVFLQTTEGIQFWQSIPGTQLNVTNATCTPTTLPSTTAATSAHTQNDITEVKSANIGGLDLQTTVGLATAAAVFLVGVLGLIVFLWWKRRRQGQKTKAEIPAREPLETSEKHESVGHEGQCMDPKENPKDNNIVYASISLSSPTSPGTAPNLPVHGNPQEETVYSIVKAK
Neurocan (Homo sapiens), O14594, sequence (O14594 other isoform, or with tags, fused parts or gaps): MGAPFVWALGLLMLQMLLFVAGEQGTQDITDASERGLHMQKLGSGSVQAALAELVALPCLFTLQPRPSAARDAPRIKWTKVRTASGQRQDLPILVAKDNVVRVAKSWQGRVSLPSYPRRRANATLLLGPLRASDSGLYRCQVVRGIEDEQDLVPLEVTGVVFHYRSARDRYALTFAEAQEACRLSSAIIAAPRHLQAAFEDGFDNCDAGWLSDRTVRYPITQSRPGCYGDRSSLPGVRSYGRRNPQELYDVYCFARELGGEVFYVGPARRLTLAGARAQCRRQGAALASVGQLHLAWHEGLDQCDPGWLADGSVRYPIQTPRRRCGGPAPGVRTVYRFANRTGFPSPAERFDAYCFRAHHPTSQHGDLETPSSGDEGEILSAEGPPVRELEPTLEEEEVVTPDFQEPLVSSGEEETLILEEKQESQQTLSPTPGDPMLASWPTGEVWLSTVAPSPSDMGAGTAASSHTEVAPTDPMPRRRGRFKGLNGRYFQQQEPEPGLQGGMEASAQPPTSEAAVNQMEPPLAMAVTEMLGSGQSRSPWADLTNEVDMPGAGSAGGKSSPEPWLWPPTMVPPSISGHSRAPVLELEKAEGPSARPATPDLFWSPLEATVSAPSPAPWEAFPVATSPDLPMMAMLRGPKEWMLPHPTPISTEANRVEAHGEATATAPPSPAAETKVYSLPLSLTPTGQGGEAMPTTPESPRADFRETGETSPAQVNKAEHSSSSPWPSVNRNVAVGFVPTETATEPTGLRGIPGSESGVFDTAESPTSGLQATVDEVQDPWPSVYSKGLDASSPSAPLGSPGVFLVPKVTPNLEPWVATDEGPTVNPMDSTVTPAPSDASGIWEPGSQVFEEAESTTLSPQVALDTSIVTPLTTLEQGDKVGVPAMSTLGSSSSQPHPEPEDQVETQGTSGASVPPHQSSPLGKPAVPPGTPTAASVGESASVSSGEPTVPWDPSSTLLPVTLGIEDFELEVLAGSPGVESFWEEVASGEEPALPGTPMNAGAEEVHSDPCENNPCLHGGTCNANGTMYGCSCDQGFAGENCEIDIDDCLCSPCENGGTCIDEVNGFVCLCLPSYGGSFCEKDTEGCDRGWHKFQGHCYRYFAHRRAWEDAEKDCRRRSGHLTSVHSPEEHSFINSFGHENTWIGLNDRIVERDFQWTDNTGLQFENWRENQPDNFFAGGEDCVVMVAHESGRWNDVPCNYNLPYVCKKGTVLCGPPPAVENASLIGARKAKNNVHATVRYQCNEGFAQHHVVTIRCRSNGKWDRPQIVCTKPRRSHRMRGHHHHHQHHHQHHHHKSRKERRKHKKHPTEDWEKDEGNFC

6RG (Lolium perenne): in experiment [1], the “glycan array binding signal (z-score)” value came to 0.249. For the substance C3b (Homo sapiens), P01024, the “glycan array binding signal (z-score)” value in experiment [1] was -0.644. Turning to MpAFP RI GFP (Marinomonas primoryensis), the “glycan array binding signal (z-score)” value in [2] is -0.54; in [3], 1.37. As to wLAT-1A (Homo sapiens), Q01650, in experiment [2], the “glycan array binding signal (z-score)” value is -0.218. As to HARE (Homo sapiens), Q8WWQ8, the “glycan array binding signal (z-score)” value in the experiment on Gal(b1-3)Gal worked out at 2.26.

Take “Regenerating Gene IV (Homo sapiens), Q9BYZ8”: the “glycan array binding signal (z-score)” value in the experiment with Gal(b1-3)Gal was -0.546; in experiment [4], -0.615.

Take Neurocan (Homo sapiens), O14594: the “glycan array binding signal (z-score)” value in experiment [5] is -0.985.

Turning to Siglec-8 (Homo sapiens), Q9NYZ4, the figures for the “glycan array binding signal (z-score)” value in [5] and in [6] were -0.162 and 0.166, respectively.

In the case of PILRb (Mus musculus), Q2YSF2, the “glycan array binding signal (z-score)” value in [7] is 0.611. As to Avaren (Actinomycete K97), the “glycan array binding signal (z-score)” value was -0.081 in experiment [8] and 1.97 in experiment [6]. Consider CHI3L1 (Homo sapiens), P36222, for which, in [3], the “glycan array binding signal (z-score)” value was determined as 0.123.

For the substance PILRa (Mus musculus), Q2YSF3, the “glycan array binding signal (z-score)” value in experiment [9] was -0.146.
